ELG1 repair inh = qHTS screen for small molecules that inhibit ELG1-dependent DNA repair in human embryonic kidney (HEK293T) cells expressing luciferase-tagged ELG1; HEK293T ELG1-luciferase reporter, luminescence, 16 h; DNA damage induced by 5-fluorouridine; Potency, µM (highest dose often 46.1 µM), inactives show top-dose activity change, negative = inhibition, most hits filed as inhibitors; 330,000 tested, 2.3% active; AID 504467, 2011; further: potency means the concentration at half of the fitted maximal effect; nearly all actives have a fitted effect of over 55% in size
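Overnight (16 hr) co-exposure of 2,000 cells/well to 5-fluorouridine and compound at 37 °C preceded detection. Luciferase was quantified via ONE-Glo luminescence; loss of signal denotes inhibition.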
TDP1 cell noCPT = qHTS for Inhibitors of human tyrosyl-DNA phosphodiesterase 1 (TDP1): qHTS in cells in absence of CPT | Potency, µM (titrated, usually from 46.2 µM), for the others: at the highest dose activity change, negative = growth inhibition, usual class: inhibitors | DT40 Tdp1-/- hTDP1 cells, no CPT, ATP luminescence, 48 h | AID 686978, 2013 | 420,000 tested, 15% active; further: potency means the concentration at half of the fitted maximal effect; nearly all actives have a fitted effect of over 55% in size
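Stably hTDP1-transfected Tdp1-null chicken DT40 cells were treated with library compounds minus camptothecin and grown for at least 48 hr at 37 °C, after which cellular ATP was quantified by luminescence.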
HT1080 IDH1KD tx = qHTS for induction of synthetic lethality in tumor cells producing 2HG: qHTS for the HT-1080-IDH1KD cell line | Potency, µM (top dose mostly 46.1 µM), for the others: at the top dose activity, negative = toxicity, most hits filed as cytotoxic | 360,000 tested, 2% active | HT-1080 IDH1 knockdown viability, ATP luminescence, 48 h;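 further: potency means the concentration at half of the fitted maximal effect; 0% = DMSO wells and -100% = cell-free medium wells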
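CellTiter-Glo luminescence after 48 h compound exposure at 37 degrees C of IDH1-knockdown HT-1080 cells in 5% FBS RPMI. %Activity scaled between DMSO wells and cell-free media wells, with curves fitted and assigned curve classes.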
IL1B secr inh = qHTS for Inhibitors of Inflammasome Signaling: IL-1-beta AlphaLISA Primary Screen. THP-1 LPS/ATP IL-1B secretion, AlphaLISA, 16 h; active compounds read low. activity change, % at 57.5 µM. 360,000 tested, 4.7% active. AID 743279, 2014; in the data active means activity change below about -50%; inconclusive means mostly about -30% to -49%
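THP-1 cells pretreated 1 hr with compounds (up to 57.5 uM final), then stimulated with LPS (250 ng/mL final) plus ATP (1.25 mM final); secreted IL-1B measured by AlphaLISA after 16 hr, decreased signal indicating inhibition.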
DT40 TDP1 CPT = qHTS for Inhibitors of human tyrosyl-DNA phosphodiesterase 1 (TDP1): qHTS in cells in presence of CPT. chicken DT40 Tdp1-/-;hTDP1 cells + 20 nM CPT, ATP luminescence, 48 h. Potency, µM (highest dose often 46.2 µM), without a hit: at the top dose activity change, negative = growth inhibition, usual class: inhibitors. 420,000 tested, 12% active; further: potency means the concentration at half of the fitted maximal effect; nearly all actives have a fitted effect of over 55% in size
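Cell growth measured by CellTiter-Glo luminescence after a minimum 48 h, 37 C compound exposure with 20 nM CPT in Tdp1-knockout DT40 cells stably expressing hTDP1, seeded 400/well; qHTS titration format.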
HT1080NT lethal = qHTS for induction of synthetic lethality in tumor cells producing 2HG: qHTS for the HT-1080-NT fibrosarcoma cell line. HT-1080-NT fibrosarcoma viability, CellTiter-Glo ATP luminescence, 48 h. Potency, µM (titrated, usually from 46.1 µM), without a hit: at the top dose activity, negative = less viability, hits mostly cytotoxic. 360,000 tested, 1.6% active;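 further: NT is the 2HG producing partner of a matched IDH1 knockdown line; potency means the concentration at half of the fitted maximal effect; 0% = DMSO-treated cells and -100% = media-only wells without cells; nearly all actives have a fitted effect of over 55% in size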
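Toxicity toward the 2HG-producing NT line was scored as %Activity, normalised to DMSO and no-cell wells, from CellTiter-Glo luminescence after 48 hours' treatment.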
Starred values were filed as active, the others as inactive; u = inconclusive; x = no result given; [ ] = another dose, or the depositor's remark. A selection: hits, their analogues and other compounds. The true share with any hit is near 19%. Unless noted, the call rests on the fitted dose curve; in most records, active means well fitted curve in the direction sought with a large enough effect; inconclusive means small, poorly fitted or top-dose-only effect, or another doubt; inactive means no such curve, though single readings can be large; an effect the other way counts as inactive or inconclusive. Unless noted, on the % scale 0 is the no-effect control and ±100 the full control effect.

SMILES	ELG1 repair inh	TDP1 cell noCPT	HT1080 IDH1KD tx	IL1B secr inh	DT40 TDP1 CPT	HT1080NT lethal
C[C@H](CO)N1C[C@H](C)[C@H](CN(C)Cc2ccncc2)OCc2ccccc2-c2c(n(C)c3ccccc23)C1=O	x	16.4µM*	-2.4%	17.7	25.9µM*	-2.3%
Cc1ccc(CN2CCN(Cc3cc(=O)c4ccccc4[nH]3)CC2CCO)o1 (stereo unspecified)	10.5%	17.1%	8.1%	-3.0	0.5%	9.3%
COc1ccc(CNC2CCSc3ccccc32)cc1OC (stereo unspecified)	1.3%	u	-5.9%	u	u	-20.2%
Cc1c(C(=O)N2CCc3ccccc3C2)sc2nc(-c3ccccc3)cn12	20.6µM*	20.6µM*	u	-11.3	u	-5.1%
CCOc1ccc(NC(=O)c2nc3nc(C)cc(C(F)F)n3n2)cc1	x	-19.8%	x	x	-2.4%	x
CCOC(=O)c1scc(-c2ccc(C)cc2)c1S(=O)(=O)N1CCN(c2ccccc2F)CC1	x	18.4µM*	x	x	14.6µM*	x
Cc1cccc(OCC(=O)Nc2ccc3c(c2)C(=O)NC3=O)c1	3.3%	u	4.2%	-17.0	-7.1%	-2.0%
CCCc1nnc2c(N(C)S(=O)(=O)c3ccc(C)cc3)nc3ccccc3n12	7.0%	23.1µM*	-11.7%	1.9	u	-3.6%
COc1ccc(CNC(=O)Cn2c(=O)n3nc(-c4ccc(OC)cc4)nc3c3ccccc32)cc1	x	-24.1%	x	x	0.0%	x
Cc1cc(NC(=O)c2cccc(S(=O)(=O)N(C)C)c2)n(-c2ccccn2)n1	u	23.1µM*	-10.5%	-9.0	14.6µM*	-0.5%
COc1ccc(C2CC(c3ccccc3)=NN2S(=O)(=O)c2ccc(C)cc2)c(OC)c1 (stereo unspecified)	17.6%	7.31µM*	6.2%	-6.2	8.2µM*	4.7%
COc1ccc(-c2csc(-c3ccc(O)cc3)n2)cc1	u	6.51µM*	1.64µM*	19.1	7.31µM*	5.17µM*
O=[N+]([O-])c1ccc2nc[nH]c2c1	x	-20.1%	1.1%	-10.3	0.0%	0.2%
O=C(Nc1ccc(F)cc1)C(c1ccccc1OC(F)(F)F)N1CCN(C(=O)c2ccco2)CC1 (stereo unspecified)	x	u	-8.2%	7.0	u	-12.8%
COc1ccc(/C=C2\CCCC3C2=NN(C(=O)CSc2n[nH]c(N)n2)C3c2ccc(OC)cc2)cc1 (stereo unspecified)	0.4%	u	u	-18.7	23.1µM*	u
COc1ccc(C)cc1Nc1n[n+](-c2ccccc2)c(-c2ccc(C(=O)O)cc2)s1	6.7%	-8.6%	-0.8%	38.7	-7.5%	6.6%
COc1ccc(N(Cc2cc3ccccc3[nH]c2=O)C(=O)c2cccc(Cl)c2)cc1	x	23.1µM*	x	x	16.4µM*	x
CCOC(=O)N1CCN(c2cc(N3CCN(CC)CC3)c(F)cc2[N+](=O)[O-])CC1C (stereo unspecified)	-10.5%	u	u	u	20.6µM*	-0.2%
COc1cc2c(cc1OC)-c1cc3cc(OC)c(OC)cc3c(=O)n1CC2	x	u	x	x	-22.4%[9.04 µM]	x
CCCn1c(=NC(=O)c2ccco2)c(C(=O)OCC)cc2c(=O)n3ccccc3nc21	1.3%	u	0.0%	u	u	18.0%
Cc1cc(Nc2cccc(C(F)(F)F)c2)nc2ccc(NC(=O)Cc3ccc(Cl)cc3)cc12	x	23.1µM*	x	x	u	x
CC(=O)c1ccc(N2CCN(C(=O)CCc3nnc4n(C)c(=O)c5sccc5n34)CC2)cc1	x	-22.2%	x	x	-11.7%	x
COc1ccc(OC)c(Nc2cc(C)c3ccccc3n2)c1	9.7%	u	u	-5.7	u	u
CC(CCc1ccccc1)NC(=O)C1CCN(C(=O)c2sccc2-n2cccc2)CC1 (stereo unspecified)	u	20.6µM*	0.1%	-17.2	u	6.9%
OC(COc1cccc2ccccc12)CN1CCCC1 (stereo unspecified)	4.1%	-5.2%	-16.5%	-9.3	1.8%	-2.1%
SMILES	ELG1 repair inh	TDP1 cell noCPT	HT1080 IDH1KD tx	IL1B secr inh	DT40 TDP1 CPT	HT1080NT lethal
Cc1c(S(=O)(=O)NC2CCCCC2)c(=O)n(C)c(=O)n1C	u	-1.2%	3.5%	28.4	22.6%	7.5%
CCOc1ccc(S(=O)(=O)NC(C)C(=O)NCc2ccc3c(c2)OCO3)cc1 (stereo unspecified)	-6.5%	-19.4%	-10.4%	-0.8	-35.5%	0.4%
Cc1cc(C)c(NC(=O)CCCN2C(=O)COc3ccc(C)cc32)c(C)c1	x	16.4µM*	x	x	u	x
O=C(CCCn1c(=O)c2cccn2c2ccc(F)cc21)NCc1ccc(Cl)cc1	x	20.6µM*	x	x	u	x
CCN1CCN(CCCNC(=O)CCc2nc(-c3ccc(OC)cc3)no2)CC1	0.4%	2.6%	6.9%	27.1	-13.4%	2.8%
COc1ccc2c(=O)c3c(=O)n(Cc4ccco4)c(-c4cc(OC)c(OC)c(OC)c4)nc3oc2c1	13µM*	u	9.3%	51.7	u	13.7%
O=C(CCc1ccc(S(=O)(=O)N2CCOCC2)cc1)Nc1ccc(F)c(F)c1F	-6.4%	-21.4%	5.1%	16.3	u	15.2%
CCc1ccc2c(c1)NC(c1cccs1)=NC(c1ccc(F)cc1)=N2	x	23.1µM*	x	x	23.1µM*	x
COc1cccc(C(O)c2nc(-c3ccc(F)cc3OC)cs2)c1 (stereo unspecified)	x	u	19.4%	-21.6	-18.4%	u
CCN(C[C@H]1N[C@@](C)(C(=O)OC)[C@H]2C(=O)N(Cc3ccccc3)C(=O)[C@@H]12)S(=O)(=O)c1ccc(OC)cc1	-0.4%	-23.9%	3.7%	-8.4	u	2.5%
COc1ccc(C(=O)NCC(=O)OCc2ccc([N+](=O)[O-])cc2)cc1	-3.6%	1.9%	6.6%	0.0	-12.5%	23.0%

High-throughput results deposited in PubChem BioAssay by National Center for Advancing Translational Sciences (NCATS).
